{
  "source": "PubChem BioAssay (NCI)",
  "note": "The panel holds about 83,000 compounds, 20% with a hit somewhere; the sample as a whole holds those more often.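 In brief: 96-well plates, 48 h treatment, single concentration, percent growth endpoint.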 Unmarked numbers belong to inactive results. Calls of active or inactive are those of the source. Rule for the calls: active = growth percent below 10; inactive = the rest.",
  "data": [
    {"system": "HL-60(TB) leukemia", "assay": "NCI-60 one-dose screen, 48 h (100 = growth as untreated, 0 = no growth, -100 = all killed)", "conditions": "10 µM unless noted", "values": [
      {"smiles": "Cc1cccc(C)c1N1C(c2ccccc2)=NNC12C=CC(=O)c1c(O)cccc12", "note": "(stereo not given)", "growth": "61.2%"},
      {"smiles": "COc1cc(-c2n/c(=C\\c3c(O)[nH]c4ccc(Cl)cc34)cc3c2=Nc2ccccc2-3)cc(OC)c1OC", "growth": "48.3%"},
      {"smiles": "O=[N+]([O-])c1c(S(=O)(=O)O)cc2cc(S(=O)(=O)O)ccc2c1[N+](=O)[O-]", "growth": "108%"},
      {"smiles": "CC(=O)c1ccc2c(c1)CCN2", "growth": "106%"},
      {"smiles": "O=S(=O)(NCCCNc1cc(-c2cn(-c3ccccc3)nc2-c2cccc(O)c2)ccn1)c1cccc2ccccc12", "growth": "17.1%"},
      {"smiles": "COCCOC(C)C(/C=N/NC(N)=S)=N/NC(N)=S", "note": "(stereo not given)", "growth": "81.6%"},
      {"smiles": "COc1cc(C2C3=C(COC3=O)N(CCO)c3cc4c(cc32)OCCO4)cc(OC)c1O", "note": "(stereo not given)", "growth": "-9% (active)"},
      {"smiles": "O=C(c1nnc(Nc2ccccc2Br)o1)c1c[nH]c2ccccc12", "growth": "103%"},
      {"smiles": "CC(C)CSc1nc(Nc2ccccc2)c(C#N)c(-c2ccc(F)cc2)n1", "growth": "73.4%"},
      {"smiles": "CCN(CC)CC(O)CNc1ccnc2cc(Cl)c(Cl)cc12", "note": "(stereo not given)", "growth": "92.2%"},
      {"smiles": "CCOc1ccc(Br)cc1/C=N\\N=C\\c1cc(Br)ccc1OCC", "growth": "73.2%"},
      {"smiles": "Cc1csc(N/N=C/c2ccncc2)n1", "growth": "92.6%"},
      {"smiles": "O=C(NCCNC(=O)Oc1cccc2ccccc12)Oc1cccc2ccccc12", "growth": "79.7%"},
      {"smiles": "COc1ccc(-c2[nH]c3ccc(OC)cc3c2/C=C(\\C#N)S(=O)(=O)c2ccccc2)cc1", "growth": "8.54% (active)"},
      {"smiles": "NC(C(=O)O)c1ccc([N+](=O)[O-])cc1", "note": "(stereo not given)", "growth": "95.8%"},
      {"smiles": "c1ccc([C@H]2CN3CCSC3=N2)cc1", "growth": "99.1%"},
      {"smiles": "Clc1ccc(Cl)c(N=Cc2ccc3c(c2)OCO3)c1", "growth": "102%"},
      {"smiles": "Cc1cccc(N=Nc2cccc(C)c2)c1", "growth": "125%"},
      {"smiles": "COc1ccc(/C(C)=N/NS(=O)(=O)c2ccc(C)cc2)cc1OC", "growth": "97.6%"},
      {"smiles": "Cc1cc(=O)cc(C)n1-c1ccccc1", "growth": "103%"},
      {"smiles": "CC(C)C[C@H](NC(=O)Cn1ccc(NCc2ccccc2)cc1=O)B(O)O", "growth": "3.72% (active)"},
      {"smiles": "C#Cc1cccc(NC(=O)C2CCCCN2C(=O)CCl)c1", "note": "(stereo not given)", "growth": "-31.6% [8.25 µM] (active)"},
      {"smiles": "O=C(Nc1ccccc1)c1ccco1", "growth": "95.7%"},
      {"smiles": "O=C(OCC1OC(n2cc(C(F)(F)F)c(=O)[nH]c2=O)CC1OC(=O)c1ccc([N+](=O)[O-])cc1)c1ccc([N+](=O)[O-])cc1", "note": "(stereo not given)", "growth": "62.7%"},
      {"smiles": "CCCCCCC/C(=N\\N=C(N)N)c1ccc(O)cc1", "growth": "6.11% (active)"},
      {"smiles": "CCC(C)(O)CCC(C)(O)CC", "note": "(stereo not given)", "growth": "101%"},
      {"smiles": "CCCCNC(=O)Oc1ccc(/C(=C(\\C)c2ccccc2)c2ccc(OCCN(CC)CC)cc2)cc1", "growth": "21.3%"},
      {"smiles": "COc1cc(OCc2cccc(-c3ccc(C(O)c4nccs4)cc3)c2C)cc(OC)c1C=O", "note": "(stereo not given)", "growth": "43.5%"},
      {"smiles": "COc1cc(-c2cc(-c3nc4ccc(F)cc4[nH]3)[nH]n2)cc(OC)c1OC", "growth": "-35% (active)"},
      {"smiles": "CCCCCCCCCC1=NC(C)(C)CN1C(C)(C)CO", "growth": "-20.8% (active)"},
      {"smiles": "Nc1nc(-c2ccccn2)cc(-c2cc(-c3ccccn3)nc(N)n2)n1", "growth": "105%"},
      {"smiles": "CCOC(=O)n1cc(C2=C(c3ccc(OC)c(OC)c3)COC2=O)c2ccccc21", "growth": "-28.7% (active)"},
      {"smiles": "CN1CCN(Cc2ccc(NC(=O)c3cncc(C#Cc4cnn5ccccc45)c3)cc2C(F)(F)F)CC1", "growth": "-21.3% (active)"},
      {"smiles": "COc1cc(/C=C\\c2cc(OC)c(OC)c(OC)c2)cc(NC(=O)/C=C/c2cc(OC)c(OC)c(OC)c2)c1OC", "growth": "-6.4% (active)"},
      {"smiles": "CN(C)CCCN(Cc1ccccc1O)C(=S)Nc1ccc(Cl)cc1", "growth": "103%"},
      {"smiles": "C=C1C(=O)O[C@H]2[C@H]1CC/C(COC(=O)N1CCC[C@H]1C(=O)Nc1ccc(OC)c(C(N)=O)c1O)=C\\CC[C@@]1(C)O[C@@H]21", "growth": "-10% (active)"},
      {"smiles": "COc1cc2nc(-c3ccc(Cl)cc3)cc(OCCCN3CCCCC3)c2cc1OC", "growth": "29.6%"},
      {"smiles": "CC(=O)c1cc(Br)ccc1O", "growth": "101%"},
      {"smiles": "Nc1ccn(C2CC(N)C(CO)O2)c(=O)n1", "note": "(stereo not given)", "growth": "84.6%"},
      {"smiles": "COc1ccc(-c2ncc(-c3ccccc3)[nH]2)cc1OC", "growth": "-30.2% (active)"}
    ]}
  ]
}
